Measurements reported in PubChem BioAssay AID1321 (The Scripps Research Institute Molecular Screening Center, 2008).
The whole screen tested about 220,000 compounds, of which about 2,600 (1.2%) were called active. The sample as a whole holds a higher share of actives than the screen did. A number with no mark means an inactive call.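 The calls were made as follows: active = activation above the mean of all tested compounds plus 3 SD, set per screening run (cut at about 8.8% in these data); inactive = the rest.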

Target: Wee1-like protein kinase (Homo sapiens) (UniProt P30291)
Test: Wee1 degradation inhibitors, primary screen, cell-based, HeLa, Wee1K328M-luciferase, luminescence (AID 1321);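 also: cells exposed to compound for 20 h before luminescence read; 0% = DMSO alone and 100% = MG132 at 30 µM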
Conditions: HeLa Luc-Wee1K328M stability, at 5 µM, hits give high values, 100% = proteasome inhibitor MG132 effect

Row | SMILES | reporter increase
1 | CCN(CC(=O)NC(=O)NCc1ccccc1)Cc1nc2ccccc2c(=O)[nH]1 | 10.5% (active)
2 | CN(C)c1ccnc(Nc2ccc(F)cc2)c1C#N | 4.88%
3 | Cc1ccc(S(=O)(=O)/N=C(/NC(=S)Nc2c(C)n(C)n(-c3ccccc3)c2=O)c2ccccc2)cc1 | -0.69%
4 | COc1ccccc1Nc1nc(N)nc(CSC(=S)N2CCOCC2)n1 | -0.95%
5 | Cc1nc(-c2nnc(SCC(=O)Nc3cc(C(F)(F)F)cc(C(F)(F)F)c3)n2C)cs1 | 2.29%
6 | Cc1cc(C(=O)CSc2nc(N)cc(=O)[nH]2)c(C)n1Cc1ccco1 | 2.39%
7 | CCN1/C(=C/C(=S)Nc2ccccc2)Sc2ccccc21 | 11.6% (active)
8 | CCn1c(=O)c([N+](=O)[O-])c(NCc2ccc3c(c2)OCO3)c2ccccc21 | -2.11%
9 | CCOc1cc2[nH]c(=S)n(Cc3ccc(C(=O)NCCOC)cc3)c(=O)c2cc1OCC | -1.62%
10 | c1ccc(CN=C2Nc3ccccc3CS2)nc1 | 10.7% (active)
11 | COc1ccc(CCN2C(=O)C3CC=C(C)CC3C2=O)cc1OC (stereo not given) | 5.14%
12 | O=C(CCc1ccccc1)NNc1ccc(F)cc1 | 1.37%
13 | CSc1nc2sc3c(c2c(=O)[nH]1)CCc1ccccc1-3 | -0.01%
14 | O=C(/C=C/Nc1ccc(S(=O)(=O)Nc2cnc3ccccc3n2)cc1)c1cccnc1 | -0.5%
15 | COc1ccc2nc(Nc3nc4ccc(NC(C)=O)cc4s3)sc2c1 | 10.4% (active)
16 | Cc1ccc(/C=N/NC(=S)NC2CCCCC2)o1 | 3.18%
17 | CNC(=O)c1csc(Cc2c(Cl)sc3ccc(Cl)cc23)n1 | 0.14%
18 | COc1c(N2CCN(C(=S)Nc3ccccc3F)C(C)C2)c(F)cc2c(=O)c(C(=O)O)cn(C3CC3)c12 (stereo not given) | -0.39%
19 | CC(CC(=O)Nc1cc(C(F)(F)F)ccc1Cl)c1ccccc1 (stereo not given) | -1.69%
20 | CNC(=S)NNC(=O)c1oc2nc(-c3ccccc3)cc(-c3ccco3)c2c1N | -0.32%
21 | Cc1ccc2[nH]c(=O)c(CC=C(Cl)Cl)c(C)c2c1 | -1.17%
22 | CN(CC(O)COc1ccc(S(=O)(=O)N2CCOCC2)cc1Cl)C1CCCCC1 (stereo not given) | -3.05%
23 | COc1cc(OC)c(OC)cc1/C=N/Nc1ncnc2c1[nH]c1ccc(C)cc12 | 0.2%
24 | CCC1=NN2C(=N)/C(=C/c3cc(C)n(-c4ccccc4)c3C)C(=O)N=C2S1 | 4.73%
25 | COc1cccc(/C=N\Nc2nncc(-c3ccccc3)n2)c1 | 0.25%

Row | SMILES | reporter increase
26 | Cc1c(S(=O)(=O)NCc2ccccc2)c(=O)n(C)c(=O)n1C | -0.22%
27 | COc1cccc(N(CC(=O)Nc2cccc(N(C)S(C)(=O)=O)c2)S(C)(=O)=O)c1 | -1.32%
28 | CCOC(=O)c1c(C)nn(-c2ncccc2NC(=O)CCC(=O)O)c1C | -3.19%
29 | O=C(NCc1ccco1)C1CCCN1S(=O)(=O)c1ccccc1C(F)(F)F (stereo not given) | -1.13%
30 | Cc1nc2cccnc2nc1C | 6.05%
31 | CN1CCN(c2ccc(S(=O)(=O)N3CCOCC3)cc2NC(=O)CCc2ccccc2)CC1 | 1.28%
32 | Cc1nnc(C)c2c(C)n(N)c(C)c12 | 3.05%
33 | O=C(CCl)Nc1cccc(CP(=O)(c2ccccc2)c2ccccc2)c1 | 1.71%
34 | Cc1ccsc1C(C(=O)NC1CCCCC1)N(C(=O)Cc1cccs1)C1CC1 (stereo not given) | -1.86%
35 | O=C(Nc1ccccc1)Nc1nc2ccccc2s1 | 12.1% (active)
36 | O=C(CSc1ccc(/C=N/NC(=O)c2cccc(F)c2)o1)Nc1ccccc1 | 9.46% (active)
37 | COc1ccc2nc(Nc3nc4cc5c(cc4s3)OCCO5)sc2c1 | 0.78%
38 | CCN(CC(=O)NC1CCS(=O)(=O)C1)S(=O)(=O)c1ccccc1 (stereo not given) | -0.95%
39 | CCN(CC)CCOc1ccc2c(c1)C(=NNC(=O)c1ccccn1)c1cc(OCCN(CC)CC)ccc1-2 | 13% (active)
40 | CCC(=O)Nc1c(S(=O)(=O)c2ccccc2)c2nc3ccccc3nc2n1Cc1ccccc1 | -1.34%
41 | Cc1nc(/N=C(\N)NC(=O)NC2CCCCC2)nc2ccccc12 | -1.12%
42 | Cc1cc(C)c2c(n1)nn1c(N3CCN(c4cccc(Cl)c4)CC3)cc(C)nc21 | 14.1% (active)
43 | CCn1c2ccccc2c2cc(NC(=O)COC(=O)c3ccccc3Br)ccc21 | 1.86%
44 | O=C(O)c1cccnc1Sc1ncnc2sc3c(c12)CCC3 | -1.76%
45 | Clc1ccc(CSc2nnc3c(n2)[nH]c2ccccc23)cc1 | 4.2%
46 | CCOC(=O)[C@H]1CCC[C@@H](NS(=O)(=O)c2ccc(NC(C)=O)cc2)C1 | 0.32%
47 | Cc1ccc(-c2nc3ccccc3[nH]2)cc1N | 0.78%
48 | CCOc1ccc(CNC(=O)C2CCC(=O)N2C2CCCC2)cc1OC (stereo not given) | -2.75%
49 | Cc1cc(C)c2c(n1)sc1c(=O)n(-c3ccccc3)c(=O)[nH]c12 | 17.8% (active)
50 | Cc1cc(C)cc(NS(=O)(=O)c2ccc(F)cc2)c1 | -2.79%
